Holding throughout (parameters): scale not given: direction of the effect not stated beside the values
Assay [1] has as its target Protein translocase subunit SecA (Escherichia coli (strain K12)) (UniProt P10408). In words: Assay to Identify E. coli SecA ATPase Inhibitors. The format is functional. As to conditions: 30 µM.
For assay [2], the target named is T1, Ubiquitin-activating enzyme e1, putative (Leishmania donovani (strain BPK282A1)) (UniProt E9BSI1).
T1 sequence (whole entry): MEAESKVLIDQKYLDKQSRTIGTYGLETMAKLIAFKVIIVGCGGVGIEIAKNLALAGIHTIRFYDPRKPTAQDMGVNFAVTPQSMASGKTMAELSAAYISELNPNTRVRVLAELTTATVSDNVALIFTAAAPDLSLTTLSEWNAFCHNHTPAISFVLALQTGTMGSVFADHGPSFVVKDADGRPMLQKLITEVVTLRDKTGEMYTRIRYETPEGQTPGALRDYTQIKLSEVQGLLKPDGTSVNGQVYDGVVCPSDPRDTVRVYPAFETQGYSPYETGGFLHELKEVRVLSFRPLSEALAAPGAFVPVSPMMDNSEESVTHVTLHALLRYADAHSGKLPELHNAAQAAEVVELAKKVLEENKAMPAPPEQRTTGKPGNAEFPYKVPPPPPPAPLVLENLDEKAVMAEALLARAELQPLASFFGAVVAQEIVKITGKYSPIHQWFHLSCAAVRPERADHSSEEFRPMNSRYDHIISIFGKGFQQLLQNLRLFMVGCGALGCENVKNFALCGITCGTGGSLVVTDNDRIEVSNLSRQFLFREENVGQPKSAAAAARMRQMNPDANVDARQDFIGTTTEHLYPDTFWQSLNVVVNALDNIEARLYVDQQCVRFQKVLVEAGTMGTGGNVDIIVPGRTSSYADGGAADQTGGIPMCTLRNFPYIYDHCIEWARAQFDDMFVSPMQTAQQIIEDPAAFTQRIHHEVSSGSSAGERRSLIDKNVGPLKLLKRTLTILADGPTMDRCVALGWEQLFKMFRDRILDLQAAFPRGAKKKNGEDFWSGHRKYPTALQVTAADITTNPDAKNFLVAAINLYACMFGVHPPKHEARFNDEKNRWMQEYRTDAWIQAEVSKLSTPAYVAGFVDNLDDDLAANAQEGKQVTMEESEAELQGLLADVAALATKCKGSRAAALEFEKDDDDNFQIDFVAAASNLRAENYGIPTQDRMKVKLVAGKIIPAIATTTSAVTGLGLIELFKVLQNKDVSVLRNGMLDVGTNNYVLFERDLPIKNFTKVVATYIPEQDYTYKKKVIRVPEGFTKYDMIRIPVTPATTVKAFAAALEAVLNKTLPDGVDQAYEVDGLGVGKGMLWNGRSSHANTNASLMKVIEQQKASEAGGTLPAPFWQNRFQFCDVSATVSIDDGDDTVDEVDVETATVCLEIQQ
The assay is described as follows: Leishmania donovani Ubiquitin Activating Enzyme (LdE1). The format is functional. As to conditions: 30 µM.

The target in assay [3] is T2, Aspartate--tRNA(Asp/Asn) ligase (Mycobacterium tuberculosis (strain ATCC 25618 / H37Rv)) (UniProt P9WFW3). Also: in the data most compounds retested in dose-response had high values.
T2 sequence (whole entry): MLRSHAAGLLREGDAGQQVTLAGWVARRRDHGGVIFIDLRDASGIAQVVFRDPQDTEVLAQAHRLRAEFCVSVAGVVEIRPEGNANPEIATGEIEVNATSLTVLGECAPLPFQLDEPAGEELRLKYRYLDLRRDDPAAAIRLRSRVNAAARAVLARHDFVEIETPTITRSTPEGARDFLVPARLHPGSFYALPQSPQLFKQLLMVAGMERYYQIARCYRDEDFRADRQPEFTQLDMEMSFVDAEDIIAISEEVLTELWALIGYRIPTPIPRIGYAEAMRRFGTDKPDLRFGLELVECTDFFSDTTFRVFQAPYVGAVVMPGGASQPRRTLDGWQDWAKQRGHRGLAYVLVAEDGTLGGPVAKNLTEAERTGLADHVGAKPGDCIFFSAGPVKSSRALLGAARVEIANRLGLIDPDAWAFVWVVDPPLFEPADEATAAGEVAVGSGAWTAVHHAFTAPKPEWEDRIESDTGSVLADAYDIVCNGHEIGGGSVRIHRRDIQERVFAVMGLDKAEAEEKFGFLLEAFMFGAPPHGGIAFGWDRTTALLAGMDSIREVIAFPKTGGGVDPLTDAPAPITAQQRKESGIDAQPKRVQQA
In words: Assay for Asp RNA synthetase-1 from Mycobacterium tuberculosis. The format is functional. Conditions: 30 µM.

In assay [4] the target is AMP-activated protein kinase, AMPK (Homo sapiens) (UniProt P54646+O43741+P54619+Q9UGJ0+Q9Y478+Q13131+Q9UGI9). The assay is described as follows: AMP-dependent Kinase enzyme assay. An in vitro enzyme assay that detects ADP turnover that is directly proportional to AMPK activity. This uses naive AMPK that is activated during the assay with MK-8722. The format is functional. Conditions: 30 µM.

The target of assay [5] is Sialic acid-binding Ig-like lectin 9 (Homo sapiens) (UniProt Q9Y336). The assay is described as follows: Hs-Siglec9 ALPHAscreen SOP 20170721. As to conditions: 10 µM. Background: Alpha assays give light when donor and acceptor beads are brought close together.
The test system of the next assay is Trypanosoma cruzi. In words: Trypanosoma cruzi phosphomannomutase and mannose-1-phosphate guanylyltransferase assay. It counts as functional. As to conditions: 10 µM.
The target in assay [6] is T3, Arginase-2, mitochondrial (Homo sapiens) (UniProt P78540).
T3 sequence (whole entry): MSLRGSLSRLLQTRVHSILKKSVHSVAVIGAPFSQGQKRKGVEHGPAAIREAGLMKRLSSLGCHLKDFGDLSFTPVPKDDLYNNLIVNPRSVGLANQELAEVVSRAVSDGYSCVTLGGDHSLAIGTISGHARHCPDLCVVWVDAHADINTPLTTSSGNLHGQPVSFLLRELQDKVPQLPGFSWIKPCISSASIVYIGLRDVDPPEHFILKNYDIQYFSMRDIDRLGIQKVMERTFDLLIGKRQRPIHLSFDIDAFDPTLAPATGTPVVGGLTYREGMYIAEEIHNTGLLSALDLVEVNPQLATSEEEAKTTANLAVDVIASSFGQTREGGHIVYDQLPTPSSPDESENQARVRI
In words: in vitro enzyme assay to detect the production of urea directly proportional to the activity of Arginase II. Also: in the data most compounds retested in dose-response had high values. It counts as functional. Conditions: 33.3 µM.

Assay [7] addresses T4, Proteasome subunit beta (Trypanosoma cruzi) (UniProt O96673).
T4 sequence (whole entry): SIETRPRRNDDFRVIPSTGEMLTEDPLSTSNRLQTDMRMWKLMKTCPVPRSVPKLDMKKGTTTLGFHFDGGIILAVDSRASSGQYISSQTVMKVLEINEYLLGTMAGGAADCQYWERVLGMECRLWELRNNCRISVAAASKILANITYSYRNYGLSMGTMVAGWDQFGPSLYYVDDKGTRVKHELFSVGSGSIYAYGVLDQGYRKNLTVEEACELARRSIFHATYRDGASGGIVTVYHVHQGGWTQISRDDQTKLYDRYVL
In words: Trypanosoma cruzi proteasome chymotrypsin-like activity (TcProtChymo) assay. Also: in the data most compounds retested in dose-response had high values. It counts as functional. Conditions: 9.37 µM.

The species entered for a further assay is Homo sapiens. The assay is described as follows: To identify inhibition of the IFN signalling (Jak-Stat) pathway via expression of an eGFP reporter gene under the control of an IFN-stimulated response element (ISRE) containing MxA promoter. Conditions: 30 µM. The format is functional.
For assay [8], the target named is Shiga toxin 2 (Escherichia coli O157:H7) (UniProt P09385+P09386). The assay is described as follows: E. coli 0.157:H7 Shiga Toxin SOP - stx2 screening assay. Conditions: 30 µM. The format is functional.
For assay [9], the target named is T5, Tyrosyl-tRNA synthetase, putative (Trypanosoma cruzi (strain CL Brener)) (UniProt Q4DSP6).
T5 sequence (whole entry): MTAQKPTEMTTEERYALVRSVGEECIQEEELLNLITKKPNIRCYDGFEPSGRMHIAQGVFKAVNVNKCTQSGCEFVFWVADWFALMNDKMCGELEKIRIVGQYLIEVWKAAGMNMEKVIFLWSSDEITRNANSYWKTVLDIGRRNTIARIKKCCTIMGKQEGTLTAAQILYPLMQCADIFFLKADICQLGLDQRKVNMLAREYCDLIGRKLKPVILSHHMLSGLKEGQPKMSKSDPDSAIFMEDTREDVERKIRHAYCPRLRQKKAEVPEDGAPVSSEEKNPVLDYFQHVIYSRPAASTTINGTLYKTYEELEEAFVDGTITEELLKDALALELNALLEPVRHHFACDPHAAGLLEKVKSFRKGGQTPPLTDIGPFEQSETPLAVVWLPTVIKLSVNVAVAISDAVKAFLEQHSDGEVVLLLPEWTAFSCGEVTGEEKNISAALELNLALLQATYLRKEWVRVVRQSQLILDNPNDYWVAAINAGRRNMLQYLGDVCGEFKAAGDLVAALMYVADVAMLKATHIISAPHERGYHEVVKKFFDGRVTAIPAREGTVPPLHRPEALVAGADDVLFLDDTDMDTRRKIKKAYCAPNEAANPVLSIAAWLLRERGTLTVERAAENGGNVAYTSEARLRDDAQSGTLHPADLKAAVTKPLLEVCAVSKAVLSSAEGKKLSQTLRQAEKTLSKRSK
In words: Trypanosoma cruzi tyrosyl tRNA synthetase (TcYRS) _High Tyrosine SOP. Also: in the data most compounds retested in dose-response had high values. Conditions: 30 µM. It counts as functional.

In assay [10] the target is T5, Tyrosyl-tRNA synthetase, putative (Trypanosoma cruzi (strain CL Brener)). In words: Trypanosoma cruzi tyrosyl tRNA synthetase (TcYRS) SOP. The format is functional. As to conditions: 30 µM.
Assay [11] has as its target Chromo domain-containing protein 1 (Saccharomyces cerevisiae (strain ATCC 204508 / S288c) (Baker's yeast)) (UniProt P32657). The assay is described as follows: ScCHD-1 Enzyme Inhibition Assay. Also: in the data most compounds retested in dose-response had high values. The format is functional. Conditions: 30 µM.

This is an account of results in ChEMBL document CHEMBL3988442, “University of Dundee, Small-Polar-MMV Screening Library” (2021).

The structures appear in SMILES notation. For some assays here: Potency and affinity values are given separately.

Chromo domain-containing protein 1 (Saccharomyces cerevisiae (strain ATCC 204508 / S288c) (Baker's yeast)), sequence (P32657 whole entry, the tested form may be a part): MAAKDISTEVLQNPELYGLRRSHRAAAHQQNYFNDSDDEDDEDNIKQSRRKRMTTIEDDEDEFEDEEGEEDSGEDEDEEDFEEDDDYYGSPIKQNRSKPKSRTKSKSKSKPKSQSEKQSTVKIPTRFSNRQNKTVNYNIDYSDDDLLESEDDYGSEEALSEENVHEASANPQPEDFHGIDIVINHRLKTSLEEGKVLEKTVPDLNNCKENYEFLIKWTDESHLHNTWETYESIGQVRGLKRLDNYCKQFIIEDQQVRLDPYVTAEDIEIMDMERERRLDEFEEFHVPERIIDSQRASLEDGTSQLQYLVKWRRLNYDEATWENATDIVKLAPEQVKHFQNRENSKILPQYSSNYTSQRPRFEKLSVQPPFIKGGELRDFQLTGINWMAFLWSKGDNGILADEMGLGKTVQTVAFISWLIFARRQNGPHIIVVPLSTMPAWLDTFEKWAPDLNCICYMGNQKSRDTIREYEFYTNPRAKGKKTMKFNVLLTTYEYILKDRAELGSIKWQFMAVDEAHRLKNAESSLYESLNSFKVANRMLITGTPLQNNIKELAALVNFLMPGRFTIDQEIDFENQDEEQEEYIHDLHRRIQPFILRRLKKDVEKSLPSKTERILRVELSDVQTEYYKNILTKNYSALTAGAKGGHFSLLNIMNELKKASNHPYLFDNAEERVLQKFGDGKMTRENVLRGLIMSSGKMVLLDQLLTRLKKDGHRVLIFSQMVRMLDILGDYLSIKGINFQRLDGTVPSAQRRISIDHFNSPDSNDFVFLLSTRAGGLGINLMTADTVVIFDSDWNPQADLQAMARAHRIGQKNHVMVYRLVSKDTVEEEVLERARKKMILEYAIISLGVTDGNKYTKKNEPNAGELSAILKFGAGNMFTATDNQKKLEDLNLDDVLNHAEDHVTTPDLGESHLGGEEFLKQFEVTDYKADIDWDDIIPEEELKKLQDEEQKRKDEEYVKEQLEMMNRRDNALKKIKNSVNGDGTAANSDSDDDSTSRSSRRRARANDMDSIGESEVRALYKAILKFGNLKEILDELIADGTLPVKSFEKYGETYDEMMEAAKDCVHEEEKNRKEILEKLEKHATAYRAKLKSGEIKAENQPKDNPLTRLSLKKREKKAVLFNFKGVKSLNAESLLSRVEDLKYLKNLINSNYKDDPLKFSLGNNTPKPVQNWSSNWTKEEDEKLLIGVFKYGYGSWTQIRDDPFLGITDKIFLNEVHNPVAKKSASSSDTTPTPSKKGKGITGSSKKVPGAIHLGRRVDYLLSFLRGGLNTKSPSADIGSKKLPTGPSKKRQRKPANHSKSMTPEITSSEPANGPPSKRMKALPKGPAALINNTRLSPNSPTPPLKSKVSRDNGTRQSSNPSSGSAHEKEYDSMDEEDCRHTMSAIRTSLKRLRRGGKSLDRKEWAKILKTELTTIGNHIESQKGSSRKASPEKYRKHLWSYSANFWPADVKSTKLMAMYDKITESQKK
Protein translocase subunit SecA (Escherichia coli (strain K12)), sequence (P10408 whole entry): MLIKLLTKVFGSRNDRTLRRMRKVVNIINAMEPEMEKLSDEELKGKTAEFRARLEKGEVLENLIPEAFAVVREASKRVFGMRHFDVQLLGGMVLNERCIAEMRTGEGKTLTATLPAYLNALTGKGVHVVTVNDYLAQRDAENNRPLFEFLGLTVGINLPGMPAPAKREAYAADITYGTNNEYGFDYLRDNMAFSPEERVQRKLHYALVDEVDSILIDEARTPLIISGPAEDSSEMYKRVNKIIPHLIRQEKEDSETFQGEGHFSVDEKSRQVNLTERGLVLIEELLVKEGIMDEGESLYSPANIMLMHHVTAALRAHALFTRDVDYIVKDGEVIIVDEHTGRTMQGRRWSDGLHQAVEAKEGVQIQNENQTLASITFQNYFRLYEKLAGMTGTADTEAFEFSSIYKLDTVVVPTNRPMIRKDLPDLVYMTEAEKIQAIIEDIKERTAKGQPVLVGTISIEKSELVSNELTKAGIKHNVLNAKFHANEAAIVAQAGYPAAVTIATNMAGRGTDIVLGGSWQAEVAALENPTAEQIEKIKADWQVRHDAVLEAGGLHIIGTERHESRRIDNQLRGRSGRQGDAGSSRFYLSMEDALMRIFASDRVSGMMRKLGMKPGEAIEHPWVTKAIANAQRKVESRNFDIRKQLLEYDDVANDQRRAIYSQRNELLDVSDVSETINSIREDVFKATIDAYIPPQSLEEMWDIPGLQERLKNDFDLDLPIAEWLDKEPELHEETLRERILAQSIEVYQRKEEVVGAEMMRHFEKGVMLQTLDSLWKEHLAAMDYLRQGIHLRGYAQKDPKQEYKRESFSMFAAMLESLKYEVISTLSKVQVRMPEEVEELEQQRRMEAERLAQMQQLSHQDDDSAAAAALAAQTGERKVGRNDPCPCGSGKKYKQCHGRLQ
Sialic acid-binding Ig-like lectin 9 (Homo sapiens), sequence (Q9Y336 whole entry): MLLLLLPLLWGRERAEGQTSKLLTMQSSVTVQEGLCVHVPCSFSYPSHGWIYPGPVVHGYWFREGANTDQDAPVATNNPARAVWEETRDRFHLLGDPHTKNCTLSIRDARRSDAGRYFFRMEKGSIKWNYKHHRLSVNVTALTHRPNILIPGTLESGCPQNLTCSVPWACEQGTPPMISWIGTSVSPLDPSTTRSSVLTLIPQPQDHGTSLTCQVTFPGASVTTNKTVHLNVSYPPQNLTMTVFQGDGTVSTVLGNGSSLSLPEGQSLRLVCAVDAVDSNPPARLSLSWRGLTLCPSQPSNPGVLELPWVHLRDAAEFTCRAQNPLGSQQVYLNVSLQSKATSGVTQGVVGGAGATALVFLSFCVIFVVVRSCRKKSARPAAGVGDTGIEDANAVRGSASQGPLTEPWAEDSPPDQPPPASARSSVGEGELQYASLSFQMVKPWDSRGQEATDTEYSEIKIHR

As to `Fc1cnc(N2CCO[C@H]3CN(CC4CCC4)C[C@H]32)nc1`, the Percent Effect in assay [1] is -5.78%; in assay [2] it was 16%; in [3], -2.5%; in [4], -5.38%; in assay [5], 0.543%; with Trypanosoma cruzi it was 1.93%. Besides, the Percent Effect is -59.3% in assay [6]; 14.5% in [7]; 5.62% in the assay listed under Homo sapiens; -17.2% in assay [8]; -4.17% in assay [9]; 17.5% in assay [10]. Further, the Percent Effect in assay [11] is -17.8%.

For the compound `Cc1nc(C)c(CC(=O)N2C[C@@H]3CC[C@H](C2)N(CC2CCC2)C3)c(=O)[nH]1`, the Percent Effect in assay [1] is -2.23%; in assay [2] it was 18.9%; in assay [3] it was -2.78%; in [4] it was -35.4%; in [5], 21.6%; in the assay on Trypanosoma cruzi, 4.2%. Moreover, the Percent Effect is 16.1% in assay [6]; 16.2% in assay [7]; -15.8% in the assay listed under Homo sapiens; 5.33% in assay [8]; 4.3% in assay [9]; 18.5% in assay [10]. Further, the Percent Effect in assay [11] is -11.7%.

As for `CC(C)N1CCc2c(CN(C)Cc3ccco3)cncc2C1`, the Percent Effect in assay [1] was -2.76%; in assay [2] it was 0%; in [3], -1.51%; in [4], 0.165%; in [5] it was 16.7%; in the assay on Trypanosoma cruzi, -3.86%. Besides, the Percent Effect was -22.8% in assay [6]; 0.171% in [7]; -0.596% in the assay listed under Homo sapiens; -0.895% in assay [8]; 4.17% in assay [9]; -7.5% in assay [10]. Besides, the Percent Effect in [11] was -4.61%.

In the case of `CN1CCC2(CC1)CNC(=O)c1ccccc1O2`, the Percent Effect in assay [1] was -3.91%; in assay [2], 6.76%; in assay [3], -2.4%; in [4], 13.4%; in assay [5], 4.99%; with Trypanosoma cruzi, -5.34%. The Percent Effect in assay [6] was determined as 0.232%; in assay [7] it was 10.3%; in the assay filed under Homo sapiens, 1.44%; in assay [8], 12.6%; in assay [9] it was 6.45%; in assay [10] it was 6.49%. Also, the Percent Effect in [11] is -6.62%.

Take `Cn1c(=O)n(C)c2cc(C3SCC(=O)Nc4ccsc43)ccc21` (stereo not given): the Percent Effect in assay [1] is -5.92%; in assay [2] it was 6.67%; in [3] it was -5.4%; in assay [4] it was -13.6%; in [5], -2.48%; in the assay on Trypanosoma cruzi it was 7.27%. For the same compound, the Percent Effect in assay [6] is -11.8%; in assay [7] it was 12.9%; in the assay filed under Homo sapiens, 37.1%; in assay [8] it was -33.2%; in assay [9], 4.23%; in assay [10], 12.8%. Moreover, in assay [11], the Percent Effect is -7.83%.
